A selection: hits, their analogues and other compounds. The true share with any hit is near 3.5%.
Mtb UGM inh – blocks M. tuberculosis UGM enzyme | P9WIQ1 | purified UGM, fluorescence polarization probe displacement | inhibition, % at 10 µM | 320,000 tested, 0.06% active | AID 504406; in the data active means inhibition above about 10%, passing the limit was not always enough
Rv3671c inh – Rv3671c (M. tuberculosis) protease inhibition; P9WHR9; inhibition, % at 5.96 µM; 320,000 tested, 0.048% active; in the data active means inhibition above about 38%;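 further: extracellular domain of Rv3671c used as enzyme; 0% = enzyme with DMSO and 100% = no enzyme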
Mtb betalactam – beta-lactam sensitization of Mtb H37Rv; AID 434955; inhibition, % at 25 µM; M. tuberculosis H37Rv growth with meropenem, percent inhibition; 330,000 tested, 0.27% active; call rule not given here;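 further: growth measured after seven days incubation then overnight dye step; 0% = bacteria only wells and 100% = bacteria with antibiotic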
GDH-TPI counter-1 – counter-screen for M. tuberculosis FBA inhibitors: GDH-TPI coupled enzymes; GDH-TPI coupled enzyme counterscreen, NADH absorbance; inhibition, % at 4.8 µM; 360,000 tested, 1.2% active; AID 588335; in the data active means inhibition above about 30%;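 further: 0% = DMSO wells and 100% = wells lacking the enzyme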
FBA Mtb inh – inhibits M. tuberculosis FBA enzyme | purified M. tuberculosis FBA, fluorescence read-out | inhibition, % at 1 µM | 360,000 tested, 2.3% active | AID 588726 | P9WQA3;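 further: 0% = vehicle and 100% = reference inhibitor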
Target sequence (P9WQA3 whole entry, looked up): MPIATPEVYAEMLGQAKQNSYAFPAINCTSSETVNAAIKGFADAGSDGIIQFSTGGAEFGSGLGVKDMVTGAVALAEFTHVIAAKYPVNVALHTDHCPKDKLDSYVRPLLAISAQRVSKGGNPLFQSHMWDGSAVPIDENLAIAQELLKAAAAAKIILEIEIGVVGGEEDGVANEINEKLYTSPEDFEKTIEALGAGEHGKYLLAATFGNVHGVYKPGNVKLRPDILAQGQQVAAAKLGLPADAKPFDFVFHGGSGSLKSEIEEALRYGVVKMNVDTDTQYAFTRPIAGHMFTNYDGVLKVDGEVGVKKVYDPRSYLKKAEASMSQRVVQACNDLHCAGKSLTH
Mtb FBA inh conf – confirmation of M. tuberculosis fructose-bisphosphate aldolase inhibitors. shares compounds with FBA Mtb inh. 5,600 tested, 78% active. purified M. tuberculosis FBA, fluorescence read-out. inhibition, % at 1 µM. AID 651616;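 further: 0% = vehicle wells and 100% = reference inhibitor wells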
GDH-TPI counter-2 – GDH-TPI inhibition counter-screen for FBA inhibitors. shares compounds with FBA Mtb inh. GDH-TPI coupled enzyme counterscreen, fluorescence. inhibition, % at 1 µM. 5,600 tested, 81% active; in the data active means inhibition above about 10%
GDH-TPI DR – counter-screen for M. tuberculosis FBA inhibitors: GDH-TPI dose response. AID 652145. IC50, µM. shares compounds with FBA Mtb inh. 170 tested, 79% active. GDH-TPI coupled enzyme assay, fluorescence, artifact counterscreen; call rule not given here
Numbers without * were called inactive; / = not tested or not shown; + = active, no number. Unless noted, no stated cut-off is given here; in the data, active means inhibition above about 27%; inactive means the rest.

SMILES | Mtb UGM inh | Rv3671c inh | Mtb betalactam | GDH-TPI counter-1 | FBA Mtb inh | Mtb FBA inh conf | GDH-TPI counter-2 | others
Cn1ccc2c(-c3ccc(C(F)(F)F)cc3)cc3c(c21)C1CCC3C1 (stereo not given) | / | / | / | / | 35* | 56* | 47*
CNC1(c2ccccc2Cl)CCCCC1=O (stereo not given) | / | / | / | -5 | 27* | 58* | 36*
O=C(NNC(=O)c1cc(F)c(F)cc1Cl)c1ccc(NS(=O)(=O)c2cccs2)cc1 | 2 | -9 | 3 | 4 | 1 | / | /
C=CCOC(=O)CCCCCCCC | 0 | 6 | -14 | 1 | -2 | / | /
CCOC(=O)c1ccc(C(=O)OCC)c(NC(=S)Nc2ccc([N+](=O)[O-])cc2OC)c1 | 0 | -2 | 1 | 19 | 31* | -4 | -6
COc1cc2oc3ccc(C#Cc4ccccn4)cc3c(=O)c2cc1OC | 1 | -10 | 0 | 5 | 67* | -3 | -5
Cc1ccc(O)c(Nc2c3ccccc3nc3ccccc23)c1 | 0 | -6 | 2 | 4 | 99* | + | +
Cc1ccc(N2CCN(C(=O)C3CCC(=O)N(Cc4ccc(Cl)cc4)C3)CC2)c(C)c1 (stereo not given) | 3 | / | 30 | 1 | 0 | / | /
COc1ccc2c(c1OC)c(=O)n1c3ccc(OC(C)C(=O)NCCN4CCOCC4)cc3c3ccnc2c31 (stereo not given) | 0 | -7 | 2 | 6 | 91* | 84* | 68*
Cc1nn(C)c(C)c1S(=O)(=O)N(CC(=O)NCCCN1CCC(C)CC1)c1ccc(C(C)C)cc1 | 4 | 2 | 2 | 8 | 3 | / | /
Nc1ccc2c(c1)[nH]c(=O)c1cc(N)ccc12 | / | / | / | 0 | 32* | 23 | 18*
CCCNC(=O)c1c(N)n(CC2CCCO2)c2nc3ccccc3nc12 (stereo not given) | 1 | -28 | 6 | 15 | 99* | 101* | 79*
O=C(Nc1ccc2oc(-c3ccccc3F)nc2c1)c1ncn[nH]1 | 0 | -7 | 95 | 13 | 37* | 158* | 143*
CCc1cc(=O)oc2cc(O[C@@H]3O[C@H](CO)[C@@H](O)[C@H](O)[C@H]3O)c(Cl)cc12 | 1 | 7 | 5 | 16 | 22 | / | /
CNCc1cc(Cl)cc(OC)c1OC(C)C | / | / | / | 0 | 65* | 79* | 86*
Cc1cccc(NC(=O)CSc2nnc(CNC(=O)c3ccco3)n2C)c1 | 0 | 0 | -2 | -3 | 0 | / | /
CC1=CC2=NC(=O)CC(C)(C(=O)N(CC(=O)NC3CCCC3)c3ccccc3F)N2C=C1 (stereo not given) | 1 | -1 | -2 | -8 | 47* | 45* | 37*
Cn1c(=O)c2cc(NC(=S)NC3CC3)ccc2n1Cc1cccc(C(F)(F)F)c1 | / | / | / | 8 | 30* | 121* | 80*
Nc1ccc2c3c(cccc13)C(=O)N(c1ccccc1)C2=O | / | / | / | -7 | -11 | / | /
CCOc1c2ccc(C(=O)NCC34CC5CC(CC(C5)C3)C4)cc2nn1CC | -1 | -9 | -5 | 8 | 39* | 1 | 6
O=C(N/N=C/c1c[nH]c2ccccc12)c1ccc(Br)cc1 | -2 | 2 | -5 | 20 | 4 | / | /
COc1cc2cc(CN(CCCO)S(=O)(=O)c3ccccc3)c(=O)[nH]c2cc1OC | 0 | -12 | -4 | 37* | 55* | 2 | -2
CS(=O)(=O)NN1C(=O)c2ccccc2NC1c1ccccc1 (stereo not given) | 2 | -5 | -1 | 4 | 34* | 13 | -4 | GDH-TPI DR=5.4*
Cc1cc(F)ccc1S(=O)(=O)Nc1ccc(C(=O)N2CCCCCC2)cc1 | 0 | 6 | 2 | -12 | 1 | / | /
Cc1ccnn1-c1ccc(C(=O)NCc2ccccc2CN2CCOCC2)cc1 | -1 | 2 | -9 | 4 | 58* | + | +
SMILES | Mtb UGM inh | Rv3671c inh | Mtb betalactam | GDH-TPI counter-1 | FBA Mtb inh | Mtb FBA inh conf | GDH-TPI counter-2 | others
CCOc1c2ccc(C(=O)N[C@H](C)C3CCCCC3)cc2nn1CCOC | -3 | -10 | -9 | 17 | 106* | 78* | 68*
COCC(=O)N(C)c1nnc(-c2ccccn2)s1 | 3 | 3 | -4 | 6 | 52* | 92* | 69*
c1ccc(-c2ccc(-c3n(-c4ccccn4)c4ccccc4[n+]3-c3ccccn3)cc2)cc1 | / | / | / | 2 | 46* | 189* | 172*
COc1ccc(C2Nc3ccccc3C(=O)N2NC(=O)c2ccccc2)cc1OC (stereo not given) | 0 | 8 | -1 | 2 | 7 | / | /
COc1cccc(-c2nc(C(=O)NCCCN3CCOCC3)cc3c2[nH]c2ccccc23)c1 | 0 | -5 | -8 | 15 | 38* | -1 | -7
CN(C)CCCOc1ccc(-c2ccc3nncn3c2)cn1 | / | / | / | 16 | 4 | / | /
COc1ccccc1-c1nc(C(=O)NCC2CCCO2)cc2c1[nH]c1ccccc12 (stereo not given) | 2 | -22 | -3 | 7 | 24 | / | /
CC1(C)CC(=O)C=C(Nc2cccc(F)c2)C1 | 0 | 1 | -1 | -1 | -3 | / | /
COc1cc(CNc2ncnc3c2ncn3[C@H]2CN(Cc3cccc(C(F)(F)F)c3)C[C@@H](CO)O2)cc(OC)c1OC | / | / | / | 3 | 2 | / | /
O=C(NCC1CCCO1)C1c2ccccc2C(=O)N1C1CCCCCC1 (stereo not given) | 0 | -8 | -3 | -12 | 41* | 112* | 97*
O=C(COc1ccc2ccc(=O)oc2c1)N1CCN(c2ccccc2)CC1 | -2 | 10 | 3 | 26 | 27* | 78* | 53*
CCN1c2ccccc2-c2nc3ccccc3n2C1c1cccnc1 (stereo not given) | -2 | -5 | -6 | 10 | 68* | 96* | 84*
CCOc1ccc2nc(NCCNC(=O)C3CC3)c(C)cc2c1 | -1 | 3 | -11 | 13 | 21 | / | /
CCOC(=O)N1CCC(NC(=O)CSCc2nc(-c3sccc3C)oc2C)CC1 | 2 | 2 | 2 | 16 | 40* | 1 | -1
O=C(COc1cccnc1[N+](=O)[O-])N1CCN(S(=O)(=O)c2ccccc2)CC1 | -1 | -4 | -9 | -10 | -1 | / | /
Cc1cc(N2CCOCC2)nc2ccc(NC(=O)CCC(=O)N3CCCC(C)C3)cc12 (stereo not given) | 2 | 1 | 2 | 15 | 54* | 114* | 84*
COc1ccc(OCC(=O)Nc2cc(-c3nn(C)c(=O)c4ccccc34)ccc2N2CCOCC2)cc1 | 4 | 6 | 0 | -2 | 27* | 6 | -3
Cc1ccc(C2(c3ccccc3)NC(=O)N(CC(=O)N(C)C3CCS(=O)(=O)C3)C2=O)cc1C (stereo not given) | 0 | -2 | -1 | 0 | 2 | / | /
O=C(NN=Cc1ccc(F)cc1)c1ccccc1NS(=O)(=O)c1cccs1 | 0 | -2 | -1 | 11 | 5 | / | /
Cc1ccc(-c2cc(C(=O)NCCCn3ccnc3)c3ccccc3n2)s1 | -3 | 10 | 8 | 9 | 110* | 154* | 125*
